# Results with a measured potency or affinity are listed apart. Values without a mark were called inactive.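 Rule for the calls, unless noted: active = a fitted half-maximal concentration no higher than twice the top valid tested dose, with signal falling as cells die; inconclusive = flat curve between -70% and -30%, or poor fit; inactive = the rest, including signal rising instead of falling.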
# Assay: HepG2 cell cytotoxicity, dose response, cytotoxicity control, cherry-picks, set 2 (AID 687002;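 active = a dose-response fit showing signal loss, with half-maximal concentration no higher than twice the top tested dose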)
# Conditions: HepG2 viability, ATP luminescence (CellTiter-Glo), 48 h; series mostly up to 26 µM; activity change, negative = cytotoxicity: at the top concentration
row,SMILES,"activity change, negative = cytotoxicity"
1,O=C(C[C@@H]1CC[C@H]2[C@@H](COC[C@@H](O)CN2C(=O)Nc2ccc(Cl)cc2)O1)NCCc1ccncc1,-9.19%
2,O=C(c1cccc(Br)c1)N1CCN(c2ccccn2)CC1,9.51%
3,C[C@H]1CN([C@@H](C)CO)C(=O)Cc2cc(NC(=O)Nc3ccccc3)ccc2O[C@H]1CN(C)C(=O)Nc1ccc2c(c1)OCO2,17%
4,O=C(CN(c1ccc(F)cc1)S(=O)(=O)c1ccccc1)NC1CCCCCC1,-4.15%
5,C[C@@H]1CN([C@@H](C)CO)C(=O)c2cc(NC(=O)Nc3ccc4c(c3)OCO4)ccc2O[C@H]1CN(C)Cc1ccc(Oc2ccccc2)cc1,-0.709% [at 23.5 µM]
6,O=C(Nc1ccc(F)cc1)N1C[C@H]2[C@@H](c3ccccc31)[C@@H](CO)N2Cc1cocn1,4.33%
7,C[C@@H]1CCCCO[C@@H](CN(C)Cc2ccncc2)[C@@H](C)CN([C@H](C)CO)C(=O)c2cc(NC(=O)c3ccncc3)ccc2O1,-1.35%
8,CNC(=O)C[C@H]1CC[C@H]2[C@H](COc3ccc(NC(=O)c4cc(C)on4)cc3C(=O)N2C)O1,0.86% [at 23.5 µM]
9,C[C@@H]1CN([C@@H](C)CO)S(=O)(=O)c2ccc(C#C[C@@H](C)O)cc2O[C@@H]1CN(C)C(=O)C1CCCCC1,-2.67%
10,C[C@H](CO)N1C[C@H](C)[C@H](CN(C)C(=O)Nc2cccc(F)c2)Oc2ncc(C#CCN(C)C)cc2C1=O,-10.5%
11,COc1ccccc1NC(=O)N[C@@H]1CC[C@H](CCn2cc(-c3ccccc3OC)nn2)O[C@H]1CO,6.16%
12,CC(C)NC(=O)N(C)C[C@@H]1OCCCC[C@H](C)Oc2ccc(NC(=O)Cc3ccccc3)cc2C(=O)N([C@H](C)CO)C[C@H]1C,18%
13,COc1cccc(C#Cc2cnc3c(c2)C(=O)N([C@H](C)CO)C[C@@H](C)[C@@H](CN(C)C(=O)C2CCOCC2)O3)c1,8.53% [at 23.5 µM]

# Assay: HeLa cell cytotoxicity, dose response, cytotoxicity control, ATP luminescence, cherry-pick samples (AID 687004);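 note: 0% = neutral control median and -100% = staurosporine 10 µM control median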
# Conditions: HeLa viability, ATP luminescence (CellTiter-Glo), 48 h; series mostly up to 26 µM; activity change, negative = cytotoxicity: at the top concentration
row,SMILES,"activity change, negative = cytotoxicity"
1,Cc1ccc(S(=O)(=O)N(C)C[C@@H]2Oc3ccc(NS(=O)(=O)c4ccc(Cl)cc4)cc3CC(=O)N([C@@H](C)CO)C[C@@H]2C)cc1,19.2%
2,C[C@H](O)C#Cc1cnc2c(c1)C(=O)N([C@@H](C)CO)C[C@@H](C)[C@@H](CN(C)C(=O)Cc1ccncc1)O2,3.58%
3,COc1ccc(-n2ncc3c(SCC(=O)N4CCN(c5ccccc5OC)CC4)ncnc32)cc1,10%
4,CC(=O)N1[C@@H]2CN(S(=O)(=O)c3ccccc3F)c3ccccc3[C@@H]2[C@@H]1CO,11.1%
5,COCC(=O)NC[C@H]1N[C@H](CO)[C@@H]1c1ccc(C2=CCCC2)cc1,-13%
6,CCC(C)(NC=O)C(=O)Nc1c(C)cccc1C (stereo not drawn),0.055%
7,CO[C@@H]1CN(C)C(=O)c2ccc(NC(=O)NC(C)C)cc2OC[C@H](C)NC[C@@H]1C,-3.06%
8,CNC(=O)C[C@@H]1CC[C@@H]2[C@H](COC[C@@H](O)CN2C(=O)Nc2ccc3c(c2)OCO3)O1,5.5%
9,CNC[C@@H]1OCCCC[C@H](C)Oc2ccc(NC(=O)c3ccccc3)cc2C(=O)N([C@@H](C)CO)C[C@@H]1C,1.93%
10,COc1cccc(-c2cn(CC[C@@H]3CC[C@H](NC(C)=O)[C@@H](CO)O3)nn2)c1,11.2%
11,O=C(C[C@@H]1CC[C@@H]2[C@H](COC[C@H](O)CN2Cc2cccc(C(F)(F)F)c2)O1)NCc1ccc(Cl)cc1,-11.8%
12,CO[C@H]1CN(C)C(=O)c2ccc(NC(=O)C3CC3)cc2OC[C@@H](C)N(Cc2ccc(F)cc2)C[C@@H]1C,2.32%
13,C[C@@H]1CN([C@H](C)CO)C(=O)c2cc(NC(=O)CCC(F)(F)F)ccc2O[C@@H](C)CCCCO[C@@H]1CN(C)C(=O)c1ccncc1,7.62% [at 23.5 µM]
14,C[C@@H]1CN([C@@H](C)CO)C(=O)c2cc(-c3ccc(C#N)cc3)cnc2O[C@@H]1CN(C)C(=O)Nc1ccc(F)cc1,-1.45%
15,CO[C@H]1CN(C)C(=O)c2cc(NC(=O)C3CCOCC3)ccc2OC[C@@H](C)NC[C@H]1C,11.3% [at 23.5 µM]
16,CN1C(=O)c2cccc3c(S(=O)(=O)N(C)C)ccc1c23,-3.04%
17,N#Cc1ccc(C23CC4(C2)[C@H](CN(Cc2ccc(-c5ccccc5)cc2)[C@@H]4c2ccccc2)C3c2ccc(C(F)(F)F)cc2)cc1 (stereo partly drawn),13.5%
18,CN1C(=O)c2cc(NS(=O)(=O)c3cccc(F)c3)ccc2OC[C@@H]2O[C@@H](CC(=O)O)CC[C@H]21,0.488%
19,COCC#Cc1cnc2c(c1)C(=O)N([C@@H](C)CO)C[C@@H](C)[C@@H](CN(C)C(=O)C1CC1)O2,-1.41%
20,CC(=O)N1[C@@H](CO)[C@H](c2ccc(-c3ccccc3)cc2)[C@@H]1CNC(=O)C1CC1,-3.26%

row,SMILES,"activity change, negative = cytotoxicity"
1,O=C(NCC[C@H]1CC[C@H](NS(=O)(=O)c2ccc(F)cc2)[C@@H](CO)O1)c1ccc2c(c1)OCO2,0.674%
2,COCCNC(=O)C[C@@H]1C[C@H]2c3cc(NC(=O)C4CCC4)ccc3O[C@H]2[C@@H](CO)O1,10.1%
3,COc1ccc(-n2cc(CNCCc3nc(C)cc(C)n3)c(-c3ccccc3Cl)n2)cc1,19.7%
4,C[C@H]1CCCCO[C@H](CN(C)Cc2ccncc2)[C@@H](C)CN([C@@H](C)CO)C(=O)c2cc(NC(=O)CCCN(C)C)ccc2O1,2.52%
5,COCC(=O)N1C[C@H](C)[C@H](OC)CN(C)C(=O)c2ccc(NC(=O)NC(C)C)cc2OC[C@@H]1C,9.41%
6,COc1ccc(N2CCN(C(=O)CSc3ncnc4c3cnn4-c3ccc(OC)cc3)CC2)cc1,4%
7,CC(=O)NC[C@H]1[C@@H](c2ccc(C3=CCCC3)cc2)[C@@H](CO)N1C(=O)NC(C)C,8.28%
8,O=C(C[C@@H]1CC[C@H]2[C@@H](COC[C@@H](O)CN2C(=O)Nc2ccc(Cl)cc2)O1)NCCc1ccncc1,-1.96%
9,O=C(c1cccc(Br)c1)N1CCN(c2ccccn2)CC1,-0.147%
10,C[C@H]1CN([C@@H](C)CO)C(=O)Cc2cc(NC(=O)Nc3ccccc3)ccc2O[C@H]1CN(C)C(=O)Nc1ccc2c(c1)OCO2,0.602%
11,O=C(CN(c1ccc(F)cc1)S(=O)(=O)c1ccccc1)NC1CCCCCC1,-7.01%
12,C[C@@H]1CN([C@@H](C)CO)C(=O)c2cc(NC(=O)Nc3ccc4c(c3)OCO4)ccc2O[C@H]1CN(C)Cc1ccc(Oc2ccccc2)cc1,-6.71% [at 23.5 µM]
13,O=C(Nc1ccc(F)cc1)N1C[C@H]2[C@@H](c3ccccc31)[C@@H](CO)N2Cc1cocn1,-1.83%
14,C[C@@H]1CCCCO[C@@H](CN(C)Cc2ccncc2)[C@@H](C)CN([C@H](C)CO)C(=O)c2cc(NC(=O)c3ccncc3)ccc2O1,2.02%
15,CNC(=O)C[C@H]1CC[C@H]2[C@H](COc3ccc(NC(=O)c4cc(C)on4)cc3C(=O)N2C)O1,1.2% [at 23.5 µM]
16,C[C@@H]1CN([C@@H](C)CO)S(=O)(=O)c2ccc(C#C[C@@H](C)O)cc2O[C@@H]1CN(C)C(=O)C1CCCCC1,-0.708%
17,C[C@H](CO)N1C[C@H](C)[C@H](CN(C)C(=O)Nc2cccc(F)c2)Oc2ncc(C#CCN(C)C)cc2C1=O,2.61%
18,COc1ccccc1NC(=O)N[C@@H]1CC[C@H](CCn2cc(-c3ccccc3OC)nn2)O[C@H]1CO,9.07%
19,CC(C)NC(=O)N(C)C[C@@H]1OCCCC[C@H](C)Oc2ccc(NC(=O)Cc3ccccc3)cc2C(=O)N([C@H](C)CO)C[C@H]1C,10.3%
20,COc1cccc(C#Cc2cnc3c(c2)C(=O)N([C@H](C)CO)C[C@@H](C)[C@@H](CN(C)C(=O)C2CCOCC2)O3)c1,4.13% [at 23.5 µM]
